From the supplement of paper PMC4894684
Structures can show the parent of a compound that is named as a salt. ± gives the standard deviation of the averaged measurements.

The molecules below were run on Toxoplasma gondii RH (in HFF) (assay: parasite growth relative to the screen mean (all compounds = 100%); higher = less inhibition of parasite growth). Conditions: 5 µM; 72 h; oxygen 21 %.
Outline: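 Each value is parasite growth expressed against the screen mean, averaged over two screens, where the mean of all compounds = 100%. The screen used 5 µM final compound on confluent human foreskin fibroblasts infected with RH β-Gal–GFP Toxoplasma (MOI 1:5) within 2 h and grown 72 h at 21% O2. Parasite number was measured by a CPRG β-Gal assay against in-plate standard curves.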

| SMILES | parasite growth [%] |
| --- | --- |
| CNCCCC12CCC(c3ccccc31)c1ccccc12 [Maprotiline hydrochloride] | 54.1 ± 17 |
| N[C@H](C(=O)O)c1ccc(O)c(C(=O)O)c1 [(S)-3-Carboxy-4-hydroxyphenylglycine] | 153 ± 9.2 |
| CCN(CC)CC1CCCCN1CC(=O)N1c2ccccc2C(=O)Nc2cccnc21 (stereo not drawn) | 146 ± 36 |
| CN1CCN(CCc2ccc(Cl)c(Cl)c2)CC1 [BD 1063 dihydrochloride] | 50.9 ± 5.6 |
| C[C@@H](N)[C@H]1CC[C@H](C(=O)Nc2ccncc2)CC1 | 92.3 ± 21 |
| Nc1c2c(nc3ccccc13)CCCC2 [Tacrine hydrochloride] | 130 ± 27 |
| Cc1[nH]c(/C=C2\C(=O)Nc3ccc(S(=O)(=O)Cc4c(Cl)cccc4Cl)cc32)c(C)c1C(=O)N1CCC[C@@H]1CN1CCCC1 | < 0 |
| C/C(=N\NC(=O)C1C(=O)NCC1c1ccccc1)c1cccc(Br)c1 (stereo not drawn) | 147 ± 29 |
| Cc1noc(NS(=O)(=O)c2ccc(N)cc2)c1C [Sulfisoxazole] | 108 ± 1.1 |
| Clc1ccccc1CNCC1CCC(CNCc2ccccc2Cl)CC1 (stereo not drawn) | 38.9 ± 23 |
| O=[N+]([O-])c1cccc2c[nH]nc12 | 97.2 ± 10 |
| Cc1cccc(C(=O)NCN2CCN(c3ccccc3C#N)CC2)c1 | 133 ± 7.4 |
| COc1ccccc1N1CCN(CCN2C(=O)CC3(CCCC3)CC2=O)CC1 [BMY 7378 dihydrochloride] | 81.06 ± 0.29 |
| CC(C)[C@H](CO)Nc1nc(Nc2ccc(C(=O)O)c(Cl)c2)c2ncn(C(C)C)c2n1 [Purvalanol B] | 141 ± 2.9 |
| NC(C(=O)O)c1cc(O)cc(O)c1 (racemic) | 142 ± 15 |
| O=C1NC(c2cccc([N+](=O)[O-])c2)=CCN1c1ccccc1O [Icilin] | 128 ± 36 |
| COc1cc2ncnc(Nc3ccc(Oc4ccccc4)cc3)c2cc1OC | 110 ± 20 |
| O=C1NC(=O)C(c2ccccc2[N+](=O)[O-])=C1Nc1ccc(O)c(Cl)c1 | 155 ± 3.7 |
| O=C(O)C1=CCNCC1 [Isoguvacine hydrochloride] | 130 ± 9.5 |

| SMILES | parasite growth [%] |
| --- | --- |
| CC1=Nc2ccc(Cl)cc2S(=O)(=O)N1 [Diazoxide] | 77.6 ± 16 |
| COc1ccccc1N1CCN(CCCNc2cc(=O)n(C)c(=O)n2C)CC1 [Urapidil hydrochloride] | 105 ± 3.7 |
| O=C(/C=C/c1ccc(O)c(O)c1)OCCc1ccccc1 [Caffeic acid phenethyl ester] | 105 ± 73 |
| OC(CN1CCN(c2cccc(Cl)c2)CC1)C(c1ccccc1)c1ccccc1 (stereo not drawn) | 147 ± 28 |
| Cc1c[nH]c(=O)n(CCCN2CCN(c3ccccc3OCC(F)(F)F)CC2)c1=O | 116 ± 6.9 |
| CCN1CCC[C@H]1CNC(=O)c1c(O)c(Cl)cc(Cl)c1OC [Raclopride] | 138 ± 25 |
| CCCCN1CCC(CCC(=O)c2cc(Cl)c(N)cc2OC)CC1 | 67.2 ± 14 |
| CCN(CC)CCCCNc1ncc2cc(-c3c(Cl)cccc3Cl)c(NC(=O)NC(C)(C)C)nc2n1 | < 0 |
| O=C(c1ccc(F)cc1)C1CCN(CCn2c(=O)[nH]c3ccccc3c2=O)CC1 [Ketanserin tartrate] | 183 ± 33 |
| Cc1ccc2c(c1)C(=O)C1(O)CCN(c3ccccc3)C1=N2 (racemic) [(±)-Blebbistatin] | 161 ± 15 |
| Cc1ccccc1N1CCN(S(=O)(=O)C[C@]23CC[C@H](C[C@@H]2NC(=O)[C@@H](N)CCS(C)(=O)=O)C3(C)C)CC1 [L-368,899 hydrochloride] | 161 ± 16 |
| OC(CCCN1CCN(c2ncc(F)cn2)CC1)c1ccc(F)cc1 (stereo not drawn) | 64.6 ± 30 |
| CC1CCN(CCCC(=O)c2ccc(F)cc2)CC1 [Melperone hydrochloride] | 126 ± 12 |
| Cc1nc2sccn2c(=O)c1CCN1CCC(=C(c2ccccc2)c2ccc(F)cc2)CC1 | 106 ± 24 |
| COc1ccc(C2CC(c3c(O)cc(C)oc3=O)=NCCS2)c(OC)c1 (stereo not drawn) | 69.6 ± 9.3 |
| Clc1cccc(Cl)c1NC1=NCCN1 [Clonidine hydrochloride] | 153 ± 28 |
| CCOc1ccc(Nc2nc(-c3c(C)nc4ccccn34)cs2)cc1 | 127 ± 44 |
| CCCCCCCCCCCC1=C(O)C(=O)C=C(O)C1=O [Embelin] | 122 ± 4.3 |
| Cc1ccc(NC(=O)C(C)C)cc1C1CCN(Cc2ccc(Oc3ccc(F)c(F)c3)cc2)CC1 | < 0 |
